In PubChem BioAssay (EPA / NIEHS):
Inconclusive results are not listed. The source made the active and inactive calls. Rule for the calls: active = hit-call score of the fitted dose curve at least 0.9, where 1 is the maximum; inconclusive = response in the unintended direction; inactive = score below 0.9.

Key:
[1] = target: Estrogen receptor (Homo sapiens) (UniProt P03372); experiment: OT_ER_ERaERa_0480: Odyssey Thera (OT) 8-hour HEK293T Protein-Complementation Assay for Estrogen Receptor-alpha/-alpha Homodimer (AID 2283351);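 note: rise in fluorescence from reassembled reporter fragments on ERα LBD homodimer in nucleus or whole cell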
Chain of Estrogen receptor (Homo sapiens) (P03372 whole entry, looked up, the tested form may be a part): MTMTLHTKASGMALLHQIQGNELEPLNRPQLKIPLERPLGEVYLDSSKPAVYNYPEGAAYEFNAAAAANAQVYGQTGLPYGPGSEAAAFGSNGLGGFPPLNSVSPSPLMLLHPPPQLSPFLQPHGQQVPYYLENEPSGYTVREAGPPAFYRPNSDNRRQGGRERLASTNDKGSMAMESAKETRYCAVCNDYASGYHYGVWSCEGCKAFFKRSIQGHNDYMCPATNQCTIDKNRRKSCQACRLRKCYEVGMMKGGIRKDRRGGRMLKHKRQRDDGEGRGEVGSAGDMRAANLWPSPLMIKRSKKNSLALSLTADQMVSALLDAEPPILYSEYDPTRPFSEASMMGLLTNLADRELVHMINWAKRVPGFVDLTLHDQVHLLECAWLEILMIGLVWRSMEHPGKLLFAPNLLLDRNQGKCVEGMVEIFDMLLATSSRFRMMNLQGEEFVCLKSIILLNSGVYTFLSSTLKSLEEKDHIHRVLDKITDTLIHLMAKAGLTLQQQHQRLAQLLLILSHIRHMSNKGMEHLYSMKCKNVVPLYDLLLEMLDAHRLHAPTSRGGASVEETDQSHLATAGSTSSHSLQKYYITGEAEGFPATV
In short: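 HEK293T cells stably expressing the human ERα ligand-binding domain (aa 310-547) as a homodimer PCA were dosed with compound for 8 h. Gain of fluorescence intensity versus DMSO vehicle was read by laser scanning cytometry.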

[2] = target: Estrogen receptor (Homo sapiens) + Estrogen receptor beta (Homo sapiens) (UniProt P03372+Q92731); experiment: OT_ER_ERaERb_1440: Odyssey Thera (OT) 24-hour HEK293T Protein-Complementation Assay for Estrogen Receptor-alpha/-beta Homodimer (AID 2283356);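 note: heteromer of ER alpha and ER beta binding domains; hits raise reporter fluorescence and both agonists and antagonists give an increase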
Chain of Estrogen receptor (Homo sapiens) + Estrogen receptor beta (Homo sapiens) (P03372 whole entry, looked up, the tested form may be a part): as above
Chain of Estrogen receptor (Homo sapiens) + Estrogen receptor beta (Homo sapiens) (Q92731 whole entry, looked up, the tested form may be a part): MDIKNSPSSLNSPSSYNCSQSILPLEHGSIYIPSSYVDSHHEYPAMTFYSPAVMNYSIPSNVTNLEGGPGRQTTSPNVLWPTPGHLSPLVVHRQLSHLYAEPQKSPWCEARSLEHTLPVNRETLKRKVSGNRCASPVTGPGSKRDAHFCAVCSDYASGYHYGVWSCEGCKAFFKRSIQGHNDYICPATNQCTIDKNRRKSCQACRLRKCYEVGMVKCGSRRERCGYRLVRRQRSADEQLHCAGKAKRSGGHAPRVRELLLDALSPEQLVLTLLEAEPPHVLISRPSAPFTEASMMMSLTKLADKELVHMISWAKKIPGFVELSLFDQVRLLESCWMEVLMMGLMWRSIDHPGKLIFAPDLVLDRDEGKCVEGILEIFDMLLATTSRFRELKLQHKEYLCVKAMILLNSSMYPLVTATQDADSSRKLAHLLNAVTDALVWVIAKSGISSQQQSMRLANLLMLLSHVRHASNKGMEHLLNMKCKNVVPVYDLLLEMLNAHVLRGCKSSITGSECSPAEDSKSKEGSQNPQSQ
In short: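 HEK293T stably expressing a PCA of ER alpha LBD (aa 310-547) and ER beta LBD (aa 263-489). After 24 h compound exposure, mean fluorescence intensity in nucleus (agonists) or nucleus and cytoplasm (antagonists) measured by laser scanning cytometry versus vehicle.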

[3] = target: mouse Estrogen Receptor alpha (Era), Esr1 (gene 13982) (UniProt P19785); experiment: NVS_NR_mERa: NovaScreen (NVS) Nuclear Receptor Binding Assay for mouse Estrogen Receptor alpha (Era) (AID 2283378);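 note: hit means loss of bound radioligand signal relative to DMSO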
In short: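 Cell-free radioligand competitive displacement binding, read by filter-based scintillation counting 18 h after dosing. Primary screen run in duplicate at 25 uM, actives retested in concentration series; loss of signal versus DMSO.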

[4] = target: Estrogen receptor beta (Homo sapiens) (UniProt Q92731); experiment: OT_ER_ERbERb_1440: Odyssey Thera (OT) 24-hour HEK293T Protein-Complementation Assay for Estrogen Receptor-beta/-beta Homodimer (AID 2283380);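 note: fluorescence gain from ER beta LBD homodimer complementation read by laser scanning cytometry; scored as signal increase over DMSO baseline for both agonists and antagonists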
In short: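 HEK293T cells stably expressing human ER-beta LBD (aa 310-547) PCA homodimer pair, dosed 24 h; formaldehyde-fixed, Draq5-stained. Readout: increase in nuclear (agonist) or nuclear plus cytoplasmic (antagonist) fluorescence intensity versus DMSO, gain-of-signal fitting.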

[5] = target: Estrogen receptor beta (Homo sapiens) (UniProt Q92731); experiment: OT_ER_ERbERb_0480: Odyssey Thera (OT) 8-hour HEK293T Protein-Complementation Assay for Estrogen Receptor-beta/-beta Homodimer (AID 2283357);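 note: active means signal gain over DMSO baseline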
In short: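 Readout: increase in mean fluorescence intensity (nucleus for agonists; nucleus plus cytoplasm for antagonists) relative to DMSO, from a reporter-fragment complementation of human ER-beta LBD homodimer in HEK293T cells dosed 8 hours.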

[6] = target: Peroxisome proliferator-activated receptor gamma (Homo sapiens) (UniProt P37231); experiment: NVS_NR_hPPARg: NovaScreen (NVS) Nuclear Receptor Binding Assay for human Peroxisome Proliferator-activated Receptor gamma (PPARg) (AID 2283370)
Chain of Peroxisome proliferator-activated receptor gamma (Homo sapiens) (P37231 whole entry, looked up): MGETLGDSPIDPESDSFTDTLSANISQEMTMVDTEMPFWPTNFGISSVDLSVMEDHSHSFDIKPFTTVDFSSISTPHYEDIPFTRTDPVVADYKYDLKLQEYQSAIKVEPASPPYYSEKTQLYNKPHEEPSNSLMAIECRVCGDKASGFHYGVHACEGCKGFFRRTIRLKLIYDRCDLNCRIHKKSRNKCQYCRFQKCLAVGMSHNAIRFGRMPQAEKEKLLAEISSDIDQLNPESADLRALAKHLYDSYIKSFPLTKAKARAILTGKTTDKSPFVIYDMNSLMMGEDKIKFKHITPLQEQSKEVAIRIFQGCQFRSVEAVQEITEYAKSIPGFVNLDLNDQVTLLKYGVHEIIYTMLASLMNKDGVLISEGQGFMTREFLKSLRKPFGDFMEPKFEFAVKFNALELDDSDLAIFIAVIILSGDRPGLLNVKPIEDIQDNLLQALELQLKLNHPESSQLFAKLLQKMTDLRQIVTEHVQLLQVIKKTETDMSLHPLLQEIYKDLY
In short: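 Cell-free fluorescence polarization binding to human PPARg protein, read 2 h after dosing. Primary screen in duplicate at 25 uM, actives followed in concentration series; loss of signal relative to DMSO scored.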

[7] = target: Androgen Receptor/SRC-1 Co-activator, AR (gene 367) (UniProt P10275); experiment: OT_AR_ARSRC1_0960: Odyssey Thera (OT) 16-hour HEK293T Protein-Complementation Assay for Androgen Receptor/SRC-1 Co-activator (AID 2283353);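 note: actives raise the signal above DMSO so potency reflects increased AR and SRC-1 complex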
Chain of Androgen Receptor/SRC-1 Co-activator, AR (gene 367) (P10275 whole entry, looked up, the tested form may be a part): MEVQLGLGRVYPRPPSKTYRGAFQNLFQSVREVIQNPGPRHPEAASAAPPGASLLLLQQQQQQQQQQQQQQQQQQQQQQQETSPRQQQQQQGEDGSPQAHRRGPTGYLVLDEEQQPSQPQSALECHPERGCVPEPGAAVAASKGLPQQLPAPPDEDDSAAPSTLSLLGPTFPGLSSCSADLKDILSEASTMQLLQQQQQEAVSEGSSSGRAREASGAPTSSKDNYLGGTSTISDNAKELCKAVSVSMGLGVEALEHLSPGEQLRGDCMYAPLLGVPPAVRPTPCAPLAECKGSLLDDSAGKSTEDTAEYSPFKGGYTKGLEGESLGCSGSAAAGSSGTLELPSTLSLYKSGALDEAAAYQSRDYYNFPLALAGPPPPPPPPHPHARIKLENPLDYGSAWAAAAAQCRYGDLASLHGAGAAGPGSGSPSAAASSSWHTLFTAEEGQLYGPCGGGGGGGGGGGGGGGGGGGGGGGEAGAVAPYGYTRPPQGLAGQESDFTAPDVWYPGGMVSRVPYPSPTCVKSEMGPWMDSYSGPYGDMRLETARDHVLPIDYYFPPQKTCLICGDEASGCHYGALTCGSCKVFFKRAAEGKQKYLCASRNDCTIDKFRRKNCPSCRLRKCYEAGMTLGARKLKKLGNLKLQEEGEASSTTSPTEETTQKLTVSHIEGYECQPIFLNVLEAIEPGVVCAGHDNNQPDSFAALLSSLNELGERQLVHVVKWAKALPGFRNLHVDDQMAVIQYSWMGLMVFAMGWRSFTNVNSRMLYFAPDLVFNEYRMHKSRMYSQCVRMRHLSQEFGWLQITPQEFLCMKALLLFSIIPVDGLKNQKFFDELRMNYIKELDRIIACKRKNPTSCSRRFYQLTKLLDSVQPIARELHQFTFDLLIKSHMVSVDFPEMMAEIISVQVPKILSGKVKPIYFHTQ
In short: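 HEK293T cells stably expressing AR and SRC-1 fused to split Venus YFP fragments via (Gly4Ser)2 linkers were dosed for 16 h. Nuclear/cytoplasmic fluorescence ratio at 488 nm, ≥400 cells per image, fitted for gain of signal versus DMSO.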

[8] = target: Androgen Receptor/SRC-1 Co-activator, AR (gene 367) (UniProt P10275); experiment: OT_AR_ARSRC1_0480: Odyssey Thera (OT) 8-hour HEK293T Protein-Complementation Assay for Androgen Receptor/SRC-1 Co-activator (AID 2283354);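 note: hits raise the complementation signal above DMSO so AC50 marks enhancers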
In short: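 HEK293T cells stably expressing AR and SRC-1 fused to split Venus YFP fragments via (Gly4Ser)2 linkers were read 8 h after compound dosing. Complementation was imaged at 488 and 635nm, and nuclear/cytoplasmic fluorescence ratio (488nm) was taken over ≥400 cells; gain-of-signal versus DMSO.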

[9] = target: Nuclear receptor subfamily 1 group I member 2 (Homo sapiens) (UniProt O75469); experiment: NVS_NR_hPXR: NovaScreen (NVS) Nuclear Receptor Binding Assay for human Pregnane X Receptor (PXR) (AID 2283365);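 note: a drop in FRET signal versus DMSO baseline means the compound binds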
Chain of Nuclear receptor subfamily 1 group I member 2 (Homo sapiens) (O75469 whole entry, looked up): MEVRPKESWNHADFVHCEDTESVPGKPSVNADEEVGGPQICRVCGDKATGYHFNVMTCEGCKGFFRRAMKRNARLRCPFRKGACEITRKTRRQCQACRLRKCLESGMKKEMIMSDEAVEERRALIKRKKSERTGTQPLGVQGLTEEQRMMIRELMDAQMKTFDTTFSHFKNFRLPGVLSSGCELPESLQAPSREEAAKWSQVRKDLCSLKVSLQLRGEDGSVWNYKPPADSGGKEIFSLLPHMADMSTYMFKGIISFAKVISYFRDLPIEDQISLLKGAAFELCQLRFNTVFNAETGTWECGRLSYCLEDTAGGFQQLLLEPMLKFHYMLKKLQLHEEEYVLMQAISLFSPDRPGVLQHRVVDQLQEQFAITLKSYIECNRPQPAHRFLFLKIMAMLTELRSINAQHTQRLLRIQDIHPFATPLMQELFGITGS
In short: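 Cell-free TR-FRET binding assay with extracted human PXR protein, read 2 h after dosing. Primary screen run in duplicate at 25 uM, actives followed in concentration series; loss of signal fitted against DMSO baseline.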

[10] = target: human Thyroid Receptor Alpha (TRa), THRA (gene 7067) (UniProt P10827); experiment: NVS_NR_hTRa_Antagonist: NovaScreen (NVS) Nuclear Receptor Binding Assay for human Thyroid Receptor Alpha Antagonism (TRa) (AID 2283362);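 note: activity is loss of signal relative to DMSO baseline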
In short: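 Cell-free AlphaLISA chemiluminescent binding read 1 h after dosing, antagonist mode; signal loss versus DMSO baseline. Primary screen in duplicate at 25 uM, then concentration series for actives.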

[11] = target: Agonist Androgen Response Element (ARE), AR (gene 367) (UniProt P10275); experiment: OT_AR_ARELUC_AG_1440: Odyssey Thera (OT) 24-hour CHO-K1 Luciferase Assay for Agonist Androgen Response Element (ARE) (AID 2283379)
Chain of Agonist Androgen Response Element (ARE), AR (gene 367) (P10275 whole entry, looked up): as the sequence (P10275 whole entry, looked up, the tested form may be a part) above
In short: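 Seed CHO-K1 cells; dose compounds for 24 h; add D-luciferin plus ATP in PBS; read luminescence. Signal increase relative to vehicle defines agonist activity, with at least 3 replicate wells per sample.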

[12] = target: human Peroxisome Proliferator-activated Receptor alpha (PPARa), PPARA (gene 5465) (UniProt Q07869); experiment: NVS_NR_hPPARa: NovaScreen (NVS) Nuclear Receptor Binding Assay for human Peroxisome Proliferator-activated Receptor alpha (PPARa) (AID 2283359);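 note: activity means loss of TR-FRET signal versus DMSO baseline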
Chain of human Peroxisome Proliferator-activated Receptor alpha (PPARa), PPARA (gene 5465) (Q07869 whole entry, looked up): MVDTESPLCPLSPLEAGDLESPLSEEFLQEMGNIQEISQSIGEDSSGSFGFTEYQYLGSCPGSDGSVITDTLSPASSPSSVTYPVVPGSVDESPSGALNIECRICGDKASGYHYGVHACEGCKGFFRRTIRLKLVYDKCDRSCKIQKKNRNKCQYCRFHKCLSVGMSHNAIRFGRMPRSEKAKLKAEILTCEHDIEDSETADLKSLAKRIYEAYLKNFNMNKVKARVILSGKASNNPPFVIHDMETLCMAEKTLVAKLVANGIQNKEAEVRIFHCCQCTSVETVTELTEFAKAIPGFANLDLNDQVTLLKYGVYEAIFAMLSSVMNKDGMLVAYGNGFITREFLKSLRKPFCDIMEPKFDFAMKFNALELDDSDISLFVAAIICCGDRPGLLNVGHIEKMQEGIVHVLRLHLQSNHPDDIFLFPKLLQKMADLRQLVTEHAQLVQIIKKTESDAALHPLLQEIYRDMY
In short: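 Cell-free binding assay with extracted human protein, read by TR-FRET 1 h after chemical dosing. Loss of signal relative to DMSO baseline indicates binding. Primary screen used duplicate single concentration (25 uM); actives followed up in concentration series.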

[13] = target: human Dopamine Transporter (DAT), SLC6A3 (gene 6531) (UniProt Q01959); experiment: NVS_TR_hDAT: NovaScreen (NVS) Transporter Assay for human Dopamine Transporter (DAT) (AID 2283374);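 note: activity means loss of bound radioligand signal relative to DMSO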
In short: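 Cell-free radioligand binding to extracted human DAT protein, read 1 h after dosing by filter-based scintillation counting. Loss of specific binding scored against DMSO baseline; primary screen in duplicate at 25 uM, actives then run in concentration series.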

[14] = target: rat Mineralocorticoid Receptor (MR), Nr3c2 (gene 25672) (UniProt P22199); experiment: NVS_NR_rMR: NovaScreen (NVS) Nuclear Receptor Binding Assay for rat Mineralocorticoid Receptor (MR) (AID 2283355)
In short: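 Cell-free radioligand binding to MR in adrenalectomized rat brain supernatant, scintillation counted 24 h after dosing. Loss of signal versus DMSO baseline marks displacement. Primary screen in duplicate at 25 uM; actives retested as concentration series.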

[15] = target: Glucocorticoid receptor (Homo sapiens) (UniProt P04150); experiment: NVS_NR_hGR: NovaScreen (NVS) Nuclear Receptor Binding Assay for human Glucocorticoid Receptor (GR) (AID 2283363);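 note: activity is loss of specific radioligand binding signal relative to DMSO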
In short: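 Cell-free radioligand binding with extracted receptor protein, read by filter-based scintillation counting 16 hours after dosing. Loss of specific signal versus DMSO baseline was scored. Primary screen ran in duplicate at 25 uM; actives were followed up in concentration series.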

PGR (gene 5241) = PGR (gene 5241) (UniProt P06401); experiment: NVS_NR_hPR: NovaScreen (NVS) Nuclear Receptor Binding Assay for human Progestron Receptor (PR) (AID 2283360);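 note: active means loss of bound radioligand signal versus DMSO baseline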
In short: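 Competitive displacement of a labelled radioligand from T47D-derived receptor protein is measured in a cell-free format. Initial testing uses 25 uM in duplicate, with positive and negative controls on every plate.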

SMILES: CCCCCCCCCC=O
- outcome [1]: inactive
- outcome [2]: inactive
- outcome [3]: inactive
- outcome [4]: inactive

SMILES: CC(=O)C=CC1=C(C)CCCC1(C)C
- outcome [1]: inactive

SMILES: OCCN1CCNCC1
- outcome [1]: inactive
- outcome [2]: inactive
- outcome [5]: inactive
- outcome [6]: inactive
- outcome [4]: inactive

SMILES: NCCCN1CCOCC1
- outcome [1]: inactive
- outcome [7]: inactive
- outcome [8]: inactive
- outcome [2]: inactive
- outcome [5]: inactive
- outcome [4]: inactive

SMILES: CC1COc2ccccc2N1C(=O)C(Cl)Cl (stereo unspecified)
- outcome [1]: inactive
- outcome [2]: inactive
- outcome [5]: inactive
- AC50 [3]: 1.88 µM (active)
- outcome [4]: inactive

SMILES: CCCCCCCCC
- outcome [1]: inactive
- outcome [2]: inactive
- outcome [5]: inactive
- outcome [4]: inactive

SMILES: C=CCOc1nc(OCC=C)nc(OCC=C)n1
- outcome [5]: inactive
- AC50 [4]: 25.5 µM (active)

SMILES: CCCCCC(CO)CCC (stereo unspecified)
- outcome [5]: inactive
- outcome [6]: inactive
- outcome [4]: inactive

SMILES: COc1c(Cl)c(Cl)c(Cl)c(Cl)c1Cl
- AC50 [5]: 41.8 µM (active)
- outcome [9]: inactive
- outcome [4]: inactive

SMILES: C=O
- outcome [5]: inactive
- outcome [4]: inactive

SMILES: OCCOCCOCCOCCO
- outcome [2]: inactive
- outcome [5]: inactive
- outcome [4]: inactive

SMILES: COc1ccc(O)cc1
- outcome [7]: inactive
- outcome [5]: inactive
- outcome [10]: inactive
- outcome [11]: inactive
- outcome [4]: inactive

SMILES: CCCCC(CC)COC(=O)/C=C\C(=O)OCC(CC)CCCC (stereo unspecified)
- AC50 [7]: 75.5 µM (active)
- outcome [5]: inactive
- outcome [6]: inactive
- outcome [4]: inactive

SMILES: OC1OC[C@@H](O)[C@H](O)[C@H]1O (stereo partly specified)
- outcome [5]: inactive
- outcome [6]: inactive
- outcome [4]: inactive

SMILES: O=C[C@@H](O)[C@H](O)[C@H](O)CO
- outcome [7]: inactive
- outcome [5]: inactive
- outcome [6]: inactive
- AC50 [11]: 1.26 µM (active)
- outcome [4]: inactive

SMILES: CCCCCOC(=O)CCC
- outcome [5]: inactive
- outcome [12]: inactive
- outcome [4]: inactive

SMILES: O=C(Cl)c1cccc(C(=O)Cl)c1
- outcome [5]: inactive
- outcome [13]: inactive
- outcome [4]: inactive

SMILES: Cc1ccc(C(C)C)cc1O
- AC50 [5]: 63.6 µM (active)
- outcome [4]: inactive

SMILES: CC(=O)O[C@]1(C(C)=O)CC[C@H]2[C@@H]3C[C@H](C)C4=CC(=O)CC[C@]4(C)[C@H]3CC[C@@]21C
- AC50 [14]: 0.569 µM (active)
- AC50 [15]: 0.00114 µM (active)

SMILES: O=C(O)CCCCCCCC(=O)O
- outcome [5]: inactive
- outcome [4]: inactive

SMILES: O=C(O)c1ccc([N+](=O)[O-])cc1
- outcome [5]: inactive
- outcome [4]: inactive

SMILES: O=C(Oc1ccccc1)c1ccc(O)cc1
- AC50 [5]: 2.42 µM (active)
- outcome [6]: inactive
- AC50 [4]: 4.86 µM (active)

SMILES: CCCCOCCOCCOCCOCCO
- outcome [2]: inactive
- outcome [5]: inactive
- outcome [4]: inactive

SMILES: C[Si](O[Si](C)(C)C)O[Si](C)(C)C
- outcome [7]: inactive
- outcome [5]: inactive
- outcome [11]: inactive
- outcome [4]: inactive

SMILES: CC(C)CCCCCCCOC(=O)c1ccc(C(=O)OCCCCCCCC(C)C)c(C(=O)OCCCCCCCC(C)C)c1
- outcome [5]: inactive
- outcome [6]: inactive
- outcome [4]: inactive

SMILES: CC(C)(C#N)c1cc(Cn2cncn2)cc(C(C)(C)C#N)c1
- outcome [5]: inactive
- outcome [9]: inactive
- outcome [4]: inactive

SMILES: CCCOCC(C)O (stereo unspecified)
- outcome [7]: inactive
- outcome [8]: inactive
- outcome [11]: inactive

SMILES: C=CC(C)(O)CCC=C(C)CCC=C(C)C (stereo unspecified)
- outcome [5]: inactive
- outcome [4]: inactive

SMILES: CCC(=O)/C=C/C1C(C)=CCCC1(C)C (stereo unspecified)
- outcome [5]: inactive
- outcome [9]: inactive
- outcome [4]: inactive

SMILES: C#C[C@]1(O)CC[C@H]2[C@@H]3CCC4=Cc5oncc5C[C@]4(C)[C@H]3CC[C@@]21C
- outcome [14]: inactive
- AC50 (PGR (gene 5241)): 41.5 µM (active)
- AC50 [15]: 0.319 µM (active)

SMILES: CCCCCCCCCCN
- outcome [5]: inactive
- outcome [4]: inactive

SMILES: CC1(C)C(=O)N(Br)C(=O)N1Cl
- outcome [5]: inactive
- outcome [4]: inactive

SMILES: CCCCCCCCCCCCCCCCCC(=O)OCC(CC)CCCC (stereo unspecified)
- outcome [5]: inactive
- outcome [4]: inactive

SMILES: CCCCCCCCCCCCCCCC(=O)O
- outcome [5]: inactive
- outcome [12]: inactive
- outcome [6]: inactive
- outcome [4]: inactive

SMILES: CC(C)=CCCC(C)=CCCC(C)=CCO
- outcome [5]: inactive
- outcome [9]: inactive
- AC50 [4]: 12.8 µM (active)

SMILES: CCCC/C=C\CCCCCCCCCC=O
- outcome [5]: inactive
- outcome [9]: inactive
- outcome [6]: inactive
- outcome [4]: inactive

SMILES: C=CC[N+](C)(C)CC=C
- outcome [5]: inactive

SMILES: CC(C)=CCC[C@](C)(O)[C@@H]1CC=C(C)CC1
- outcome [5]: inactive

SMILES: COc1cc(C(C)(C)C)c(O)c(C(C)(C)C)c1
- outcome [12]: inactive

SMILES: CN(CCOc1ccc(CC2SC(=O)NC2=O)cc1)c1ccccn1 (stereo unspecified)
- outcome (PGR (gene 5241)): inactive

SMILES: O=C1C(c2[nH]c3ccc(S(=O)(=O)O)cc3c2O)=Nc2ccc(S(=O)(=O)O)cc21
- outcome [6]: inactive

SMILES: COC(C)CCO (stereo unspecified)
- outcome [6]: inactive

SMILES: Cc1ccc(O)c(C(C)(C)C)c1
- AC50 [13]: 25 µM (active)

SMILES: CNC[C@H](O)c1cccc(O)c1
- AC50 [13]: 25 µM (active)
